Reference: the supplement of paper PMC3334620
Over roughly 33,000 sequences, “E-score (-0.5 to 0.5)” has its median near -0.043; the highest 2% begin near 0.37. The full list was thinned out, with the highest values kept by preference.

Molecular target: T1, Upc2 (UniProt Q12151)
T1 sequence: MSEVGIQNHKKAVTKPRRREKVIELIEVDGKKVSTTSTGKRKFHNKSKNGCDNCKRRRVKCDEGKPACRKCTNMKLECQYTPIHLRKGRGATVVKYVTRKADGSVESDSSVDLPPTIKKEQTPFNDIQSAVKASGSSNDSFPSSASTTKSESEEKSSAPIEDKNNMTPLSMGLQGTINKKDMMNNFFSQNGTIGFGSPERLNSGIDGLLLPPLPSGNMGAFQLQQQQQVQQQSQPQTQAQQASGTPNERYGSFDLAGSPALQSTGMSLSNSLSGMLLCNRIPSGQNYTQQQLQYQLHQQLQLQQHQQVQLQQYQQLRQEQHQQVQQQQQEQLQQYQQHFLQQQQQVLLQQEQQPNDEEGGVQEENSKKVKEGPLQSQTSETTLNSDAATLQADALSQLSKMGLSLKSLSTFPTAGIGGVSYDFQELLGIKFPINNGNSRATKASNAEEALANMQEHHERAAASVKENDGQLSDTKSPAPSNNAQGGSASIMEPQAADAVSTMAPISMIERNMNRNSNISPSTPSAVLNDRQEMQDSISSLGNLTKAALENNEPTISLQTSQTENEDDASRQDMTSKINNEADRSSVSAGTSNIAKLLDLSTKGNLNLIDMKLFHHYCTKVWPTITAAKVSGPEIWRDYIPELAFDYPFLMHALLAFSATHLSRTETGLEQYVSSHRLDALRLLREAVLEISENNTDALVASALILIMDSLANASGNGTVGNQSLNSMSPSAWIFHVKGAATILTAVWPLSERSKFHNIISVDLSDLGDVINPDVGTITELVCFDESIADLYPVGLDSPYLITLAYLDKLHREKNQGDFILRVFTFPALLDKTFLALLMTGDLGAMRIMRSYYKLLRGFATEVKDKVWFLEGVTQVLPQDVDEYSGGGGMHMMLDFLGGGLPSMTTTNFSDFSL
Assay: PBM E-score (8-mer binding enrichment) (E-score (-0.5 to 0.5)); higher = stronger / more preferred TF binding
Settings: protein concentration: 200 nM; construct: GST-full length
In short: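 Each ungapped eight-base word and its reverse complement, pooled, received an E-score from the Universal PBM Analysis Suite. Underlying scans, normalised with masliner, recorded fluorescent anti-GST bound to GST-tagged yeast transcription factors. These were applied at about 100-200 nM to universal all-10-mer Agilent arrays double-stranded by primer extension.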

Sequence	PBM E-score
CCACGATC	0.125
CAGCTATA	0.0617
CTCAATAA	-0.213
ACGGTATA	0.274
CCTCGTGA	0.168
GGAAACGA	0.428
AAACGGGC	0.395
AGTCGTTC	0.41
CGTGCGAA	0.214
ATCGTAGG	0.165
GAGGTCGC	-0.042
GGTGACTA	-0.0935
GCGCTTAA	0.173
AACGATCT	0.381
CCAGTACC	0.0225
AACGAATG	0.416
CGTTTATA	0.45
GTGAGAAC	-0.188
CCGTACGA	0.443
CACGTACC	0.188
AGCGAACT	0.0961
CACGTATG	0.236
TCCGCGCA	-0.0128
GGTACCGA	0.0871
GCGTACAA	0.324

Sequence	PBM E-score
CAGATACC	-0.184
CGTACGAC	0.449
AACGATAC	0.413
ATTGTACC	0.115
AAACGGAG	0.34
AGTCGTAG	0.291
ATCAATCA	0.0322
AAATACGC	0.212
ACAGAGCG	-0.0821
ACATCGTA	0.425
CATGTACG	0.409
TCAGTCCA	-0.272
CATAGTAC	0.0276
ACTCGTAT	0.483
ACCCGTAC	0.354
CTCGTCGC	0.0828
GCGAGTAC	0.204
GTCGTACA	0.483
CGGAAGAG	-0.146
CGCGACCA	0.116
GATAGAAA	0.0471
AACGTCGG	0.176
CACCGTAC	0.401
CGAACGAA	0.398
CGTATAGC	0.483

Sequence	PBM E-score
AGCGTTCA	-0.0376
ACGTTTAC	0.369
AAAACTCA	-0.0631
GGCACACA	-0.136
ACAACGAC	0.258
AACCGAGC	0.325
AGTACGGC	0.299
CGTTCGTA	0.45
GGTACCCA	-0.0644
CACGAAGA	0.0935
ACGTTCCC	0.0935
CGCTTACG	0.372
ATACGAAA	0.47
CCGTTCAC	0.291
GGACGACA	-0.266
ACACGACC	0.154
ATTTGCGC	0.024
AGGACAGA	-0.347
GCCCCTCC	-0.0822
ACGAGGAC	0.384
CCCTATAC	0.342
ACGACACG	0.295
AACGACGT	0.408
CGTCATGC	-0.202
AGTGAAAC	-0.0497

Sequence	PBM E-score
AGATCGTC	-0.141
ACTTTACT	-0.151
GGTCTGAA	0.0866
AGGGTCCC	-0.229
CGTACACG	0.423
TCAGACAA	-0.17
GCGTAACA	0.118
TCAGCGGA	-0.0114
CTATGGAG	-0.173
ACTTTTCA	-0.0685
ACCAGAAC	0.0633
CATATTCA	-0.0449
CGTACACC	0.382
GACGTACA	0.305
AACGTTCC	0.152
CACGTAGC	-0.0699
AGCCGTAG	-0.0316
ACGTTCAT	0.169
CAGTACGC	0.037
AGTTCTCA	-0.107
ATATAATA	-0.0226
CTCGTATC	0.473
CATCGTCC	-0.0591
AACCTAAC	-0.0536
CAAGACAA	-0.0401

Sequence	PBM E-score
GTTACGGA	0.233
GCCATCTA	-0.299
CGGGGGGC	0.063
CGTAAAGA	0.412
AACGACAT	0.432
ATATCGTC	0.0922
CCCAGCCC	-0.217
AGTACACG	0.198
AGCGTTAC	0.0438
ACGTACCG	0.272
AGTAACCA	-0.164
ACACGAGT	0.162
TTTAGAAA	0.133
ACTAAACC	0.0385
CCTTTACC	-0.191
CACGTAAC	0.039
ACACTACC	-0.098
AGAGATGA	-0.204
CACAAACG	0.387
CTATAAGA	0.247
ACCCTCTC	-0.197
AATTAACG	0.272
CGACGAGC	0.0758
AGTCGTCC	-0.111
CGGATTTA	0.0862

Sequence	PBM E-score
CAGTTGAG	-0.255
AAACGATT	0.449
ACCGGCCC	0.0253
CTCTACGA	0.409
ACGAACGT	0.32
GCGTCGAA	-0.0193
TAGTACAA	0.00376
CGCTAAAC	0.345
TGCGACAA	0.141
GGATGGCA	0.0444
CGGTACGA	0.474
CCCGTATA	0.479
GGCAGTTA	-0.21
GTGCTATA	0.128
GGATGGAA	-0.0401
AACGTATT	0.212
ACACCGTA	0.321
GCGTTCAA	0.173
ACGACAGT	0.37
ATCATACA	0.0941
CCCCTCTC	-0.185
GGCGTACA	0.269
CCACTGTA	0.0804
AGTCTATA	0.0445
TCGCTTAA	0.403

Sequence	PBM E-score
TAGAACGA	0.383
CGCTATTC	0.102
GAGGGGGA	-0.0209
AGGTATAC	0.339
AGCTTTAC	0.192
ACGATACG	0.391
TGTGCGAA	0.0333
AGTACTAC	0.119
CGTAACCA	0.223
CCGGAACC	-0.113
ACCATTAC	0.17
AAGATCAT	0.0203
AACCGAAT	0.277
ATAGCGAC	0.17
ACCTAAGA	0.0242
AGTATGGC	-0.129
GGTTGCTA	-0.126
AAACGACG	0.476
ACCCGTAG	-0.11
CCGTACAC	0.382
ACCGTCGA	-0.191
CCCAAACG	0.431
CTACGGGA	0.00845
CACGACAA	0.0377
ACCGTAAG	0.185

Sequence	PBM E-score
AACGACCC	0.365
ATCGTACG	0.435
GAACGATA	0.402
AGTATGTA	0.0299
CACGTATC	0.132
CGCTGGGA	-0.0151
ATTAACGC	0.143
AGACGGTG	-0.109
AGTTCAAG	0.129
CGTATGTC	0.353
TAAATTGA	-0.0257
GGCACCAA	-0.0665
ACCAAACA	0.208
AGCGAACA	0.19
TCACCTGA	-0.284
AACGATAT	0.39
AAGATCGC	0.148
CCGAAGGA	-0.0603
AATCGAGC	0.286
GGCCGTAC	0.389
ACCGACCG	0.13
TAGAAACA	0.0409
CGTTCCGC	0.385
AACGAAGC	0.408
GCGTAAAA	0.302

Sequence	PBM E-score
CAGTACGG	0.257
GATCACAA	-0.0358
GATTCGGA	0.11
CGTATCAG	0.381
CCGGTGCA	-0.153
TCAAACAA	-0.0805
ACGAGAAT	0.396
AAACGGGT	0.344
CAGGGTAA	-0.14
CACGACCG	0.00924
CGCGTTTA	0.415
CACGATAG	-0.187
TACATCGA	0.038
ACTTATGG	-0.159
GAAGTACC	0.114
CCATCGTA	0.44
TGTAAACA	-0.0818
CCTCTCAG	-0.352
TCCGTAGA	-0.0263
CTTTTGGA	-0.147
ATGAACGG	0.261
CTATAGCA	-0.0859
TACGAACA	0.452
CAACGAGC	0.286
CGTCGTAC	0.474

Sequence	PBM E-score
GACGCCAA	-0.0565
GCCAACGC	-0.0104
TCGTTCCA	0.46
ACGAGGTC	0.371
ATTGTACG	0.428
ACGTTTCA	0.116
AAACGCTT	0.156
ACTTATCG	0.00736
GATACGGA	0.278
AGTCGCTC	0.0535
CTGAAGAA	-0.299
AACGAGCA	0.444
ATAGAGGC	-0.0461
AACCACAA	-0.077
CACGACCA	-0.0648
GTCGCATA	0.375
CCGAGCGA	0.193
ACTATCAC	0.0913
CAATACGG	0.196
GAGAGGGA	-0.272
ATGAACGC	0.14
ATACGACA	0.477
AATACGGC	0.291
AACTGTAA	0.103
GCTTAGCA	-0.00347

Sequence	PBM E-score
GTGACCGA	0.11
GGCTCGGA	0.0556
GCTACTCC	-0.242
AACGTCGT	0.38
GGAGTGAC	-0.0854
ACATACGG	0.354
AACAAACG	0.353
ACACGAAG	0.211
GCGTTTTA	0.206
TAATCGGA	0.155
ACGACCGC	0.359
CGTTTGCC	0.323
CCCGTAAG	0.208
CCGGTTAG	0.0696
AGAACGAC	0.391
AACGGAAA	0.216
AGTAAAAA	-0.0254
CATAAACC	-0.075
ATCGTTGG	0.0354
GACGATAC	0.124
AGCAGAGG	-0.293
AAGTTATT	0.045
CCTGAACA	-0.0282
GCAGTATA	0.219
CGAAACCA	0.201

Sequence	PBM E-score
ATATCTAC	0.0208
CGTATAGA	0.48
CATCCTAC	-0.0778
AACGAGCG	0.442
ACCGATCC	-0.0521
AAGAAGGC	-0.216
TATCAGGA	0.0996
CGATACGC	0.267
AAAATCTG	-0.0273
CGTACCCA	0.376
AGAACACC	-0.039
CCTTCGCA	0.0293
CCATCGTC	-0.0745
AGATACGG	0.307
AAAAGGGA	-0.2
AAGATTGT	0.00873
CAACGAAA	0.221
ACACGGGG	-0.0346
CGTACACA	0.418
ATGTTTAA	0.067
CGCATAGA	0.158
GGACGAAA	-0.0427
AGTCGTCG	0.0489
ATCGTTAG	0.239
TTACGAAA	0.41

Sequence	PBM E-score
GGTCTGTA	0.0803
CCGCTGGA	-0.0874
ATTGTATC	-0.2
CCTAGGAG	-0.273
CGTTCAAC	0.382
GGGTCAAC	-0.231
GGTTGTAC	0.154
GCCTTCGC	-0.106
ACACGAAA	0.197
CGGAGAAA	0.158
TACGATGA	0.433
AATACCGC	-0.131
ATGGTATC	0.15
GCGAAAAA	0.148
AGTTTAGC	0.00286
AGACGAAC	0.29
GGTACGAC	0.475
TAACGAAA	0.334
AAGAGGAC	-0.242
ATACGGAG	0.411
GTCGTTAA	0.465
CCGTTTAG	0.468
AGTTAAAG	0.0271
ACGAGGAG	0.306
CCTTACGA	0.407

Sequence	PBM E-score
CACGACAC	0.114
CCTCATAG	-0.226
AGTACGAT	0.345
AGTGTCAG	-0.0575
ACCACACC	-0.185
TAAACGTA	0.407
CCCGCCAA	0.00973
CCGCTTCA	-0.0583
CGAACAAA	0.183
CCTTATAA	0.0883
TGTACACA	0.0892
GAACCACA	-0.0218
ACACTCAT	-0.233
AGCGACCT	0.132
CTCTCCTA	0.0887
CATGGGGC	-0.34
ACACGATC	0.123
AGTTTTCA	-0.0402
AATCTGAC	-0.119
AACGAGCT	0.438
ACGTCGTA	0.458
GCACGAGC	-0.0167
